Reference: PubChem BioAssay (NCATS)
Inconclusive results are not listed. Calls of active or inactive are those of the source. Calls follow the shape of the dose curve; as a rule, active = well fitted curve in the direction sought with a large enough effect; inconclusive = small, poorly fitted or top-dose-only effect, or another doubt; inactive = no such curve, though single readings can be large; an effect the other way counts as inactive or inconclusive. Where a SMILES comes first, the peptide text is derived from it. The star is where a group is joined. AFC = O=c1cc(C(F)(F)F)c2ccc(N*)cc2o1

Tests used:
[1] = target: Glutathione peroxidase 1 (Homo sapiens) (UniProt P07203); experiment: Primary qHTS Assay for Inhibitors of Recombinant Selenoprotein Glutathione Peroxidase 1 (GPX1) (AID 1845191); also: nearly all actives have a fitted effect of over 65% in size; also: potency is read from the fitted curve at half-maximal effect; as to activity, negative = inhibition: % is scaled to controls: 0 for no effect and ±100 for the full control effect
Summary of the method: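 GPX1 10 nM, GR 100 nM, GSH 1 mM, NADPH 0.5 mM, CHP 0.5 mM (final). 30-min cpd preincubation, RT. Ex340/Em450 read t=0, t=15 min.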

[2] = target: Phospholipid hydroperoxide glutathione peroxidase GPX4 (Homo sapiens) (UniProt P36969); experiment: Primary qHTS Assay for Inhibitors of Recombinant Selenoprotein Glutathione Peroxidase 4 (GPX4) (AID 1845192); also: nearly all actives have a fitted effect of over 65% in size; also: potency is read from the fitted curve at half-maximal effect; as to activity change, negative = inhibition: series mostly up to about 50 µM; % is scaled to controls: 0 for no effect and ±100 for the full control effect
Summary of the method: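 qHTS, GR-coupled: GPX4 200 nM + cpd 30 min RT → GSH 1 mM, NADPH 0.5 mM, GR 100 nM → CHP 0.5 mM start; fluor 340/450 at t0 and t15 min; no-enzyme wells as control.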

[3] = target: Luciferin 4-monooxygenase (Photinus pyralis) (UniProt P08659); experiment: Primary firefly luciferase (FLuc) qHTS assay for identification of artifact compounds. (AID 1845220); also: nearly all actives have a fitted effect of over 60% in size;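 as to activity change, negative = inhibition: series mostly up to about 54 µM; plate controls were DMSO vehicle for no effect and no enzyme for full effect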
Summary of the method: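 qHTS, 15 min compound preincubation with substrate (10 uM luciferin, 10 uM ATP) at RT, then 10 nM FLuc; 5 min; luminescence; % inhibition vs no-enzyme/DMSO controls, 4-parameter Hill fit.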

[4] = Primary fluorescence-based thiol-reactive (MSTI) qHTS assay for identification of artifact compounds. (AID 1845221); also: nearly all actives have a fitted effect of over 65% in size; also: potency is read from the fitted curve at half-maximal effect;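 as to activity change, negative = thiol reactive: series mostly up to about 54 µM; thiol-reactive compounds lower the probe fluorescence signal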
Summary of the method: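 One-hour, room-temperature, dark incubation of compound with 4 uM MSTI in PBS (pH 7.4, 2% DMSO) precedes a fluorescence read at 525 nm excitation, 598 nm emission; Hill-equation fitting yields concentration-response values.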

[5] = system: Nanoluciferase (engineered Oplophorus gracilirostris luciferase); experiment: Primary Nanoluciferase (NLuc) qHTS assay for identification of artifact compounds. (AID 1845222); also: series mostly up to about 54 µM
Summary of the method: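 Luminescence read-out of secreted NLuc in S16 cell conditioned medium (1:55); compounds tested with 15 min RT preincubation, then Nano-Glo substrate 1:100, 5 min. % inhibition vs no-enzyme and DMSO controls, 4-parameter Hill fit.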

[6] = Primary redox qHTS assay for identification of artifact compounds. (AID 1845223);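 also: 0% = DMSO and 100% = reference compound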
Summary of the method: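 Redox-cycling detection via DTT (250 uM final) oxidation coupled to Amplex Red (25 uM)/HRP (250 mU/mL) in HBSS. 15 min preincubation plus 30 min after DTT, room temperature. Ex/Em 525/598 nm; 4-parameter Hill fit against DMSO and 10 uM DA3003.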

Sequence of Glutathione peroxidase 1 (Homo sapiens) (P07203 whole entry, looked up): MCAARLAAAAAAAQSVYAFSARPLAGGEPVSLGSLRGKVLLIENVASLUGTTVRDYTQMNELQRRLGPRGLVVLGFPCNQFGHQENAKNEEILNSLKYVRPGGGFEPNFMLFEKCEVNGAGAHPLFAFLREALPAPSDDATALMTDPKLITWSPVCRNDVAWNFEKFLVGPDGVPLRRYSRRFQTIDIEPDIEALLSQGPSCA
Sequence of Phospholipid hydroperoxide glutathione peroxidase GPX4 (Homo sapiens) (P36969 whole entry, looked up): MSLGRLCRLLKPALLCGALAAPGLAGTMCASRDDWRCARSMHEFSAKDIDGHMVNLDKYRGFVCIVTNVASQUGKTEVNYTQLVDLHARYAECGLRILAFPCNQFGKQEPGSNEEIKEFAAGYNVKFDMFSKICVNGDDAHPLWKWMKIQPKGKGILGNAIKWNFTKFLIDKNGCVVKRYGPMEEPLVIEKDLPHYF

O=C(OCC12OC1C=CC(OC(=O)c1ccccc1)C2O)c1ccccc1 (centres undefined)
inactive: Potency [1] | Potency [2] | Potency [3] | Potency [4] | Potency [5] | Potency [6]

O=C(/C=C/c1ccc(O)cc1)OC[C@H]1O[C@@H](OC(=O)/C=C/c2ccccc2)[C@H](O)[C@@H](O)[C@@H]1O
inactive: Potency [1] | Potency [2] | Potency [3] | Potency [5] | Potency [6]
active: Potency [4] 11.6 µM

CC1(CO)CC[C@]2(C(=O)O[C@@H]3O[C@H](CO)[C@@H](O)[C@H](O)[C@H]3O)CC[C@]3(C)C(=CCC4[C@@]5(C)CC[C@H](O[C@@H]6O[C@H](C(=O)O)[C@@H](O)[C@H](O)[C@H]6O)C(C)(C)C5CC[C@]43C)C2C1 (some centres undefined)
inactive: Potency [1] | Potency [2] | activity change, negative = inhibition [3] -2.66% [at 11.6 µM] | activity change, negative = thiol reactive [4] -2.52% [at 11.5 µM] | activity, negative = inhibition [5] 2.96% [at 11.6 µM] | redox activity (% of DA3003) [6] 19.9% [at 11.5 µM]

C[C@]1(O)CC[C@@H]2C(C(=O)O)=CO[C@@H](O[C@@H]3O[C@H](COC(=O)c4ccc(O)cc4)[C@@H](O)[C@H](O)[C@H]3O)[C@@H]21
active: Potency [4] 10.3 µM
inactive: Potency [1] | Potency [2] | Potency [3] | Potency [5] | Potency [6]

CC(=O)N[C@@H](CC(C)C)C(=O)N[C@@H](CCC(=O)O)C(=O)N[C@@H](CCC(=O)O)C(=O)N[C@@H](CC(=O)O)C(=O)Nc1ccc2c(C(F)(F)F)cc(=O)oc2c1 (Ac-LEED-{AFC})
active: Potency [1] 22.7 µM | Potency [2] 20.2 µM
inactive: Potency [3] | Potency [4] | Potency [5] | Potency [6]

CC[C@H]1OC(=O)[C@H](C)[C@@H](O[C@H]2C[C@@](C)(OC)[C@@H](O)[C@H](C)O2)[C@H](C)[C@@H](O[C@@H]2O[C@H](C)C[C@H](N(C)C)[C@H]2O)[C@@](C)(O)C[C@@H](C)[C@@H]2N[C@@H](COCCOC)OC([C@H]2C)[C@]1(C)O
inactive: Potency [1] | Potency [2] | Potency [3] | Potency [4] | Potency [5] | Potency [6]

COc1cc(/C=C/C(=O)OC2CC3CCC2(C)C3(C)C)ccc1O (centres undefined)
inactive: Potency [1] | Potency [2] | Potency [3] | Potency [4] | Potency [5] | Potency [6]

O=C(O)c1n[nH]c2c1C[C@H]1C[C@@H]21
inactive: Potency [1] | Potency [2] | Potency [3] | Potency [4] | Potency [5] | Potency [6]

CC(=O)O[C@H](C[C@@H](C)[C@H]1C(=O)[C@H](O)[C@@]2(C)[C@@H]3CCC4C(C)(C)[C@@H](O[C@@H]5OC[C@H](O)[C@H](O)[C@H]5O)CC[C@@]45C[C@@]35CC[C@]12C)[C@@H]1OC1(C)C (some centres undefined)
inactive: Potency [1] | Potency [2] | Potency [3] | Potency [4] | Potency [5] | Potency [6]

COc1cc(/C=C/C(=O)OC2CC(OC(C)=O)C(OC(C)=O)C3C2CCC2C(=O)OC(c4ccoc4)CC23C)ccc1O[C@@H]1O[C@H](CO)[C@@H](O)[C@H](O)[C@H]1O (some centres undefined)
inactive: Potency [1] | Potency [2] | Potency [3] | Potency [4] | Potency [5] | Potency [6]

C[C@@H]1CC[C@]2(C(=O)O)CC[C@]3(C)C(=CCC4[C@]5(C)C(CC[C@]43C)C(C)(C)[C@@H](O)[C@H](O)[C@@H]5O)C2[C@]1(C)O (some centres undefined)
inactive: Potency [1] | Potency [2] | Potency [3] | Potency [4] | Potency [5] | Potency [6]

O=C(/C=C/c1ccccc1)OCC1=CC[C@@H]2C(C(=O)O)=CO[C@@H](O[C@@H]3O[C@H](CO)[C@@H](O)[C@H](O)[C@H]3O)[C@H]12
inactive: Potency [1] | Potency [2] | Potency [3] | Potency [4] | Potency [5] | Potency [6]

C=C[C@@]1(C)CC(=O)C2[C@](C)(O1)[C@@H](OC(C)=O)[C@@H](O)[C@H]1C(C)(C)CCC[C@]21C (some centres undefined)
inactive: Potency [1] | Potency [2] | outcome [3] inactive [at 11.6 µM] | activity change, negative = thiol reactive [4] 58.5% [at 11.5 µM] | activity, negative = inhibition [5] 3.51% [at 11.6 µM] | redox activity (% of DA3003) [6] 11% [at 11.5 µM]

C[C@@H]1C[C@H](O)/C=C/[C@H](O)[C@@H](O)CC(=O)O1
inactive: Potency [1] | Potency [2] | Potency [3] | Potency [4] | Potency [5] | Potency [6]

CC(/C=C/C1(O)C2(C)COC1(C)CC(=O)C2)O[C@@H]1O[C@H](CO)[C@@H](O)[C@H](O)[C@H]1O (some centres undefined)
active: Potency [4] 10.3 µM
inactive: Potency [1] | Potency [2] | Potency [3] | Potency [5] | Potency [6]

C=C1CC23CC1(O)CCC2C1=CC2OC(=O)C(C)(C2O)C1C3C(=O)O (centres undefined)
inactive: Potency [1] | Potency [2] | Potency [3] | Potency [4] | Potency [5] | Potency [6]

COc1cc(C(C)=O)ccc1O[C@@H]1O[C@H](CO[C@@H]2O[C@@H](C)[C@H](O)[C@@H](O)[C@H]2O)[C@@H](O)[C@H](O)[C@H]1O
inactive: Potency [1] | Potency [2] | Potency [3] | Potency [4] | Potency [5] | Potency [6]

CC(C)c1ccc(CC(=O)N2CCC[C@@H](c3cccc(OC(C)(C)C(=O)O)c3)C2)cc1
inactive: Potency [1] | Potency [2] | Potency [3] | Potency [4] | Potency [5] | Potency [6]

CC(C)CC1(C(=O)OCc2ccc(O[C@@H]3O[C@H](CO)[C@@H](O)[C@H](O)[C@H]3O)cc2)CC(=O)OC(C(=O)O)CC(=O)OCC2OC(O1)C(OC(=O)/C=C/c1ccc(O)cc1)C(O)C2O (some centres undefined)
inactive: Potency [1] | Potency [2] | activity change, negative = inhibition [3] 3.35% [at 11.6 µM] | activity change, negative = thiol reactive [4] 14.7% [at 11.5 µM] | activity, negative = inhibition [5] -4.21% [at 11.6 µM] | redox activity (% of DA3003) [6] 23.6% [at 11.5 µM]
